# Measurements published in ChEMBL document CHEMBL5606460, “ASAP - DENV-2 NS2B-NS3 protease fluorescence single point” (2024).
# About 110 (5.5%) of roughly 2,000 compounds showed an effect of 50% or more. This is one part of a sample in which strong results are shown more often than they occur.
# Target: Genome polyprotein (dengue virus type 2) (UniProt P29990)
# [1] = Thailand/16681/1984, Concentration 25.0 uM, Number of replicates 1.0
smiles,measurement,setting,value
Cc1cc(CO)c2cccc(NC(=O)c3nc(C4CCNCC4)oc3C)c2n1,inhibition,"Thailand/16681/1984, Concentration 49.95 uM, Number of replicates 2.0, Standard deviation 36.17788639576005 %",67.7%
same,inhibition,"Thailand/16681/1984, Concentration 99.9 uM, Number of replicates 2.0, Standard deviation 0.36888000776056334 %",98.7%
Cc1cc(CO)c2cccc(C[C@H](NC(=O)c3nc(C4CCNCC4)oc3C)C(=O)O)c2n1,inhibition,"Thailand/16681/1984, Concentration 49.95 uM, Number of replicates 2.0, Standard deviation 0.8080216779744858 %",2.79%
same,inhibition,"Thailand/16681/1984, Concentration 99.9 uM, Number of replicates 2.0, Standard deviation 0.4573836691864076 %",10%
Cc1nccc(Cn2cc(C3CCNCC3)c(C)n2)n1,inhibition,"Thailand/16681/1984, Concentration 49.5 uM, Number of replicates 2.0, Standard deviation 0.12424043789356491 %",-1.07%
same,inhibition,"Thailand/16681/1984, Concentration 99.01 uM, Number of replicates 2.0, Standard deviation 0.32682664095966646 %",-0.665%
same,inhibition,"Thailand/16681/1984, Concentration 198.0 uM, Number of replicates 2.0, Standard deviation 1.945197851645592 %",1.76%
CN(Cc1nc2ccccc2n1C)C(=O)C1CCN(c2ccc(C=O)cc2)CC1,inhibition,[1],14.9%
CNC(=O)c1cc(Cl)cc(OC)c1NS(=O)(=O)c1ccc(Oc2ccccc2Cl)cc1,inhibition,"Thailand/16681/1984, Concentration 49.5 uM, Number of replicates 2.0, Standard deviation 0.8103097460864452 %",1.45%
same,inhibition,"Thailand/16681/1984, Concentration 99.01 uM, Number of replicates 2.0, Standard deviation 1.6946405270728757 %",1.53%
same,inhibition,"Thailand/16681/1984, Concentration 198.0 uM, Number of replicates 2.0, Standard deviation 1.1024722794831296 %",-0.559%
CNC(=O)c1cc(Cl)c(OC)cc1NS(=O)(=O)c1ccc(Oc2ccccc2Cl)cc1,inhibition,"Thailand/16681/1984, Concentration 49.5 uM, Number of replicates 2.0, Standard deviation 1.7443589304782063 %",79.2%
same,inhibition,"Thailand/16681/1984, Concentration 99.01 uM, Number of replicates 2.0, Standard deviation 0.14348540542006383 %",98.5%
same,inhibition,"Thailand/16681/1984, Concentration 198.0 uM, Number of replicates 2.0, Standard deviation 0.05118043543332502 %",99.3%
CNC(=O)c1ccncc1NS(=O)(=O)c1ccc(Oc2ccccc2Cl)cc1,inhibition,"Thailand/16681/1984, Concentration 49.5 uM, Number of replicates 2.0, Standard deviation 3.023334340601001 %",-2.48%
same,inhibition,"Thailand/16681/1984, Concentration 99.01 uM, Number of replicates 2.0, Standard deviation 3.20078374174672 %",-0.672%
same,inhibition,"Thailand/16681/1984, Concentration 198.0 uM, Number of replicates 2.0, Standard deviation 2.339843576600017 %",2.95%
CNC(=O)c1nccnc1NS(=O)(=O)c1ccc(Oc2ccccc2Cl)cc1,inhibition,"Thailand/16681/1984, Concentration 49.5 uM, Number of replicates 2.0, Standard deviation 1.5095148361141704 %",0.146%
same,inhibition,"Thailand/16681/1984, Concentration 99.01 uM, Number of replicates 2.0, Standard deviation 1.499470483470751 %",2.7%
same,inhibition,"Thailand/16681/1984, Concentration 198.0 uM, Number of replicates 2.0, Standard deviation 0.45486328764545614 %",7.74%
CNC(=O)c1cc(Cl)c(F)cc1NS(=O)(=O)c1ccc(Oc2ccccc2Cl)cc1,inhibition,"Thailand/16681/1984, Concentration 49.5 uM, Number of replicates 2.0, Standard deviation 0.030615470758313425 %",98.6%
same,inhibition,"Thailand/16681/1984, Concentration 99.01 uM, Number of replicates 2.0, Standard deviation 0.03013533386007732 %",99.7%
same,inhibition,"Thailand/16681/1984, Concentration 198.0 uM, Number of replicates 2.0, Standard deviation 0.00477978979592347 %",98.7%
CNC(=O)c1cn(S(=O)(=O)c2ccc(Oc3ccccc3Cl)cc2)c2ccc(Cl)cc12,inhibition,"Thailand/16681/1984, Concentration 49.5 uM, Number of replicates 2.0, Standard deviation 1.1380993582408887 %",0.625%
same,inhibition,"Thailand/16681/1984, Concentration 99.01 uM, Number of replicates 2.0, Standard deviation 1.0406365412270837 %",4.48%
same,inhibition,"Thailand/16681/1984, Concentration 198.0 uM, Number of replicates 2.0, Standard deviation 0.5161930213749926 %",12.8%
Cc1cc(NS(=O)(=O)c2ccc(Oc3ccccc3Cl)cc2)c(C(=O)NCC(F)(F)F)cc1F,inhibition,"Thailand/16681/1984, Concentration 49.5 uM, Number of replicates 2.0, Standard deviation 0.004288863304468577 %",80.7%
same,inhibition,"Thailand/16681/1984, Concentration 99.01 uM, Number of replicates 2.0, Standard deviation 0.05387243894141284 %",85%
same,inhibition,"Thailand/16681/1984, Concentration 198.0 uM, Number of replicates 2.0, Standard deviation 0.06674981844803736 %",82.2%
CN1CCN(c2ccc(CCNc3ccccc3F)cc2)CC1,inhibition,"Thailand/16681/1984, Concentration 49.5 uM, Number of replicates 2.0, Standard deviation 1.1725472419342977 %",-4.52%
same,inhibition,"Thailand/16681/1984, Concentration 99.01 uM, Number of replicates 2.0, Standard deviation 1.0151129155310683 %",-3.89%
same,inhibition,"Thailand/16681/1984, Concentration 198.0 uM, Number of replicates 2.0, Standard deviation 0.9851713728804441 %",-1.99%
CNS(=O)(=O)c1ccc(CNCc2ccc(N3CCN(C)CC3)cc2)cc1,inhibition,"Thailand/16681/1984, Concentration 49.5 uM, Number of replicates 2.0, Standard deviation 0.2679515396874046 %",-1.41%
same,inhibition,"Thailand/16681/1984, Concentration 99.01 uM, Number of replicates 2.0, Standard deviation 0.0046358372348345115 %",-0.423%
same,inhibition,"Thailand/16681/1984, Concentration 198.0 uM, Number of replicates 2.0, Standard deviation 1.744466130987394 %",0.949%
CC(C)(C)OC(=O)N1CCOC[C@H]1CNCc1nnc2ccccn12,inhibition,"Thailand/16681/1984, Concentration 49.5 uM, Number of replicates 2.0, Standard deviation 3.6636813935617547 %",-2.66%
same,inhibition,"Thailand/16681/1984, Concentration 99.01 uM, Number of replicates 2.0, Standard deviation 2.060655687099608 %",-2.48%
same,inhibition,"Thailand/16681/1984, Concentration 198.0 uM, Number of replicates 2.0, Standard deviation 3.020799081222525 %",-1.72%
CC(C)Cn1cccc(C(=O)Nc2ccncc2)c1=O,inhibition,"Thailand/16681/1984, Concentration 49.5 uM, Number of replicates 2.0, Standard deviation 1.6949837288603 %",4.6%
same,inhibition,"Thailand/16681/1984, Concentration 99.01 uM, Number of replicates 2.0, Standard deviation 0.80587134576346 %",8.75%
same,inhibition,"Thailand/16681/1984, Concentration 198.0 uM, Number of replicates 2.0, Standard deviation 0.4281674737986559 %",16%
Cc1cc(CO)c2cccc(Cc3ccccc3NC(=O)Cc3csc(Cc4ccccc4)n3)c2n1,inhibition,"Thailand/16681/1984, Concentration 49.95 uM, Number of replicates 2.0, Standard deviation 1.2441700790071646 %",-0.54%
same,inhibition,"Thailand/16681/1984, Concentration 99.9 uM, Number of replicates 2.0, Standard deviation 1.3300226430755788 %",0.901%
O=Cc1ccc(N2CCC(C(=O)N3CCC(O)(c4ccc(Br)cc4)CC3)CC2)cc1,inhibition,[1],14.6%
